# In all, about 66,000 compounds went through this assay and about 960 (1.5%) showed an effect of 50% or more. Only a selection was taken, and strong results are over-represented in it overall.
# Test system: Trypanosoma brucei
# Assay: Trypanosoma brucei 72 hour study
# Format: functional, organism-based
# Design: scale not given: in the data most compounds retested in dose-response had high values
smiles,measurement,setting,value
Cc1nc(N)sc1C(=O)N1CCCC(c2nccn2CCCN(C)C)C1 (stereo not given),Percent Effect,"30 µM, 30.03 µM",50.48%
Cc1cc(C)nc(N2CCCC(c3nccn3CCCN(C)C)C2)c1 (stereo not given),Percent Effect,"30 µM, 30.03 µM",-17.07%
CCn1ccnc1C1CCCN(C(=O)c2sc(C)nc2C)C1 (stereo not given),Percent Effect,"30 µM, 30.03 µM",-29.7%
N#CCc1cccc(C(=O)N2CCN(CC(O)c3ccccc3)CC2)c1 (stereo not given),Percent Effect,"30.3 µM, […]",6.868%
same,Percent Effect,"10 mM, 10 mM as filed; unlikely as a test dose",-3.185%
Cc1noc(C)c1CNCC1CCN(CC(O)c2ccccc2)CC1 (stereo not given),Percent Effect,"30 µM, 30.03 µM",39.8%
OC(CN1CCC(CNCc2ccccn2)CC1)c1ccccc1 (stereo not given),Percent Effect,10 µM,-26.34%
same,Percent Effect,"30.3 µM, […]",32.19%
CCn1ccnc1CNCC1CCN(CC(O)c2ccccc2)CC1 (stereo not given),Percent Effect,"30 µM, 30.03 µM",95.36%
Cc1ncccc1CNCC1CCN(CC(O)c2ccccc2)CC1 (stereo not given),Percent Effect,"30 µM, 30.03 µM",36.2%
Cc1ccc(CNCC2CCN(CC(O)c3ccccc3)CC2)o1 (stereo not given),Percent Effect,10 µM,51.2%
same,Percent Effect,"30.3 µM, […]",70.09%
CCn1ccnc1CN1CCN(CC(O)c2ccccc2)CC1 (stereo not given),Percent Effect,"30 µM, 30.03 µM",-18.29%
CN(C)CCOC[C@H]1CC[C@H]2[C@H](CCN2C(=O)c2ccoc2)O1.O=C(O)C(F)(F)F,Percent Effect,"30 µM, 30.03 µM",21.89%
Cc1cnn(CC2CCCN2C(=O)c2cn(C)c3ccccc23)c1 (stereo not given),Percent Effect,10 µM,-33.63%
Cc1ccc(-c2cc(CNc3ncnc4c3CCNCC4)no2)cc1,Percent Effect,"30 µM, 30.03 µM",31.3%
CSc1ccc(CN(C)Cc2noc(C(C)(C)C)n2)cc1,Percent Effect,"30 µM, 30.03 µM",-12.59%
Cc1ccc2c(n1)N(CCn1cccn1)CCN(CC1CC1)C2.O=C(O)C(F)(F)F.O=C(O)C(F)(F)F,Percent Effect,"30.3 µM, […]",-30.39%
CS(=O)(=O)N1CCC(CNC(=O)C2CCCC2)CC1,Percent Effect,"30 µM, 30.03 µM",-35.01%
Cc1cc(N2CCC3(CCCN(CCO)C3=O)C2)nc(C)c1C#N (stereo not given),Percent Effect,"30 µM, 30.03 µM",-51.69%
COCCN1CCCC2(CCN(c3cc(C)c(C#N)c(C)n3)C2)C1=O (stereo not given),Percent Effect,"30 µM, 30.03 µM",50.02%
Cc1cc(C)c(C#N)c(N2CCC3(CCCN(CCO)C3=O)C2)n1 (stereo not given),Percent Effect,"30 µM, 30.03 µM",-17.57%
Cn1cccc1C(=O)N1CCC2(CCN(C(=O)c3cccnc3)C2)CC1.O=C(O)C(F)(F)F,Percent Effect,"30.3 µM, […]",-55.95%
CC1c2ncc(CNC(=O)C3CC3)n2CCN1Cc1ccncc1.O=C(O)C(F)(F)F.O=C(O)C(F)(F)F (stereo not given),Percent Effect,"30.3 µM, […]",-14.67%
C[C@@H]1C(=O)NC[C@H]2CN(CCc3ccccc3)C[C@H]21.O=C(O)C(F)(F)F,Percent Effect,"30.3 µM, […]",-1.404%
CCc1nc(CN(C(C)=O)C2CCN(CCc3ccccn3)C2)no1 (stereo not given),Percent Effect,10 µM,65.29%
CCc1nc(CN(C(C)=O)C2CCN(CCc3ccccc3)C2)no1 (stereo not given),Percent Effect,10 µM,-54.25%
CCc1nc(CN(C)C2CCN(CCc3ccccn3)C2)no1 (stereo not given),Percent Effect,"30 µM, 30.03 µM",3.156%
Cc1ccc(CN2C[C@@H]3[C@@H](C(=O)NCC4CC4)CCS(=O)(=O)[C@@H]3C2)cc1.O=C(O)C(F)(F)F,Percent Effect,"30.3 µM, […]",-76.84%
O=C1C[C@H]2CC[C@@H](CN1)N2C(=O)Cc1ccsc1,Percent Effect,"30.3 µM, […]",-6.652%
CN(C)C(=O)COCc1cncc2c1CCN(Cc1ccccn1)C2.O=C(O)C(F)(F)F.O=C(O)C(F)(F)F,Percent Effect,"30.3 µM, […]",-50.95%
O=C(NC1CC1)[C@@H]1CCO[C@@H]2CCN(CCc3ccccc3)C[C@@H]21.O=C(O)C(F)(F)F,Percent Effect,"30.3 µM, […]",-14.39%
CC(C)n1c2ccccc2c2c1cc(C(=O)N(C)C)n2C,Percent Effect,"30.3 µM, […]",-58.05%
CC(CNC(=O)c1ccc(C#N)cc1)N1CCc2ccccc21 (stereo not given),Percent Effect,"30.3 µM, […]",1.685%
CC(CNC(=O)Nc1ccc(C#N)cc1)N1CCc2ccccc21 (stereo not given),Percent Effect,"30.3 µM, […]",100.3%
COc1ccc(NC(=O)NCC(C)N2CCc3ccccc32)cc1 (stereo not given),Percent Effect,"30.3 µM, […]",-7.739%
CC(=O)Nc1c(C)noc1/C=C\c1ccc(S(=O)(=O)NC2CC2)cc1,Percent Effect,"30.3 µM, […]",-2.674%
COCC(=O)N1CCCCC1c1ccnc(Nc2ncc(C)s2)n1 (stereo not given),Percent Effect,"30.3 µM, […]",16.03%
c1ccc(CCN2CCCC2c2cccc(Nc3nccs3)n2)cc1 (stereo not given),Percent Effect,"30.3 µM, […]",29.28%
CS(=O)(=O)N1CCCC1c1cccc(Nc2nccs2)n1 (stereo not given),Percent Effect,"30.3 µM, […]",92.1%
Cc1ccccc1CN1CCCC1c1cccc(Nc2nccs2)n1 (stereo not given),Percent Effect,"30.3 µM, […]",5.594%
Cc1cnc(Nc2cccc(C3CCCN3C(=O)CO)n2)s1 (stereo not given),Percent Effect,"30.3 µM, […]",28.67%
COCC(=O)N1CCCC1c1cccc(Nc2ncc(C)s2)n1 (stereo not given),Percent Effect,"30.3 µM, […]",85.92%
Cc1nnc2n1CCN(C(=O)CN(C)Cc1ccccc1)C2,Percent Effect,"30.3 µM, […]",-14.91%
O=C(NCC1CCOCC1)[C@@H]1CC[C@@H]2[C@@H](CCN2Cc2ccncc2)O1.O=C(O)C(F)(F)F.O=C(O)C(F)(F)F,Percent Effect,"30.3 µM, […]",-62.66%
CCc1noc(CCC(=O)N[C@@H]2CC[C@@H](n3ccnc3C)[C@@H]2O)n1,Percent Effect,"30.3 µM, […]",-7.313%
O=C(O)C(F)(F)F.c1coc(CN2CCO[C@H]3[C@H](OCC4CC4)CC[C@@H]32)c1,Percent Effect,"30.3 µM, […]",0.4404%
Oc1c(F)cc(CNc2cccc(-c3nnc[nH]3)c2)cc1F,Percent Effect,"30 µM, 30.03 µM",-51.33%
c1cc(NCc2ccsc2)cc(-c2nnc[nH]2)c1,Percent Effect,"30 µM, 30.03 µM",-50.24%
Oc1ccc(Br)c(CNc2cccc(-c3nnc[nH]3)c2)c1,Percent Effect,"30 µM, 30.03 µM",56.16%

# Reference: ChEMBL document CHEMBL3988442, “University of Dundee, Small-Polar-MMV Screening Library” (2021)
